We go through 1 sequence from publication PMC7862700, “An all-to-all approach to the identification of sequence-specific readers for epigenetic DNA modifications on cytosine”.

What all share (assay): DAPPL (digital affinity profiling via proximity ligation, sequencing); 10 mM Tris-HCl pH 7.5, 50 mM NaCl, 1 mM DTT, 4% glycerol, room temperature, 30 min; GST-TFs on glutathione beads, 16-mer random dsDNA library, 0.1% formaldehyde crosslink after washing; high values mean tight binding
For one assay, the target named is T1, FEV (Homo sapiens, UniProt Q99581 1-238).
T1 sequence: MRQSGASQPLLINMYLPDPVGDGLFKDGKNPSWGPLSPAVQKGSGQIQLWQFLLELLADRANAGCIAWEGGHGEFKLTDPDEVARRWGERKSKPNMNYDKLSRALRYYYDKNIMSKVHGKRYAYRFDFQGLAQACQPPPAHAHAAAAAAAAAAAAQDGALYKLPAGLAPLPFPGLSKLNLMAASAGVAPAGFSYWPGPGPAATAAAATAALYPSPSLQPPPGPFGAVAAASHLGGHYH
The following applies: protein: recombinant; tags: N-terminal GST; dsDNA, one strand shown. In outline: (§1)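 Binding signal is given per hexamer as its read frequency for a factor divided by its frequency in the tag-only sample. GST-fused human transcription factors were expressed in yeast, captured on glutathione beads, barcoded with DNA and pooled with that sample, then incubated with 200 nmole of a 16-mer random double-stranded DNA library in Tris/NaCl/DTT/glycerol buffer for 30 min at room temperature. The pools were then washed, crosslinked, proximity-ligated, amplified by PCR and sequenced on an Illumina NextSeq500.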

A further assay concerns the target ETV5 (Homo sapiens, UniProt P41161 1-510). Conditions: protein: recombinant; tags: N-terminal GST; dsDNA, one strand shown. Put shortly: as §1
Another assay addresses HSF1 (Homo sapiens, UniProt Q00613 1-529). The following applies: protein: recombinant; tags: N-terminal GST; chain copies: 3; dsDNA, one strand shown. In outline:
as §1

In the next assay the target is T2, SPIC (Homo sapiens, UniProt Q8N5J4 1-248).
T2 sequence: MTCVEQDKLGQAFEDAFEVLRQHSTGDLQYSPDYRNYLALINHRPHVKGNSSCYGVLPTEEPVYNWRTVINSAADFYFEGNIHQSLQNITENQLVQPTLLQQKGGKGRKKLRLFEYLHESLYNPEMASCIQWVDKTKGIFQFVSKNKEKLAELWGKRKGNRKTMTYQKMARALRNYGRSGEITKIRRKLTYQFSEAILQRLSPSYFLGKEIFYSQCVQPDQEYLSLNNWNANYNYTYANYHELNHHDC
The following applies: protein: recombinant; tags: N-terminal GST; dsDNA, one strand shown. In outline: as §1

The next assay has as its target ELF4 (Homo sapiens, UniProt Q99607 1-663). Conditions: protein: recombinant; tags: N-terminal GST; dsDNA, one strand shown. Put shortly: as §1
In a further assay the target is T3, ELK4 (Homo sapiens, UniProt P28324-2 1-405).
T3 sequence: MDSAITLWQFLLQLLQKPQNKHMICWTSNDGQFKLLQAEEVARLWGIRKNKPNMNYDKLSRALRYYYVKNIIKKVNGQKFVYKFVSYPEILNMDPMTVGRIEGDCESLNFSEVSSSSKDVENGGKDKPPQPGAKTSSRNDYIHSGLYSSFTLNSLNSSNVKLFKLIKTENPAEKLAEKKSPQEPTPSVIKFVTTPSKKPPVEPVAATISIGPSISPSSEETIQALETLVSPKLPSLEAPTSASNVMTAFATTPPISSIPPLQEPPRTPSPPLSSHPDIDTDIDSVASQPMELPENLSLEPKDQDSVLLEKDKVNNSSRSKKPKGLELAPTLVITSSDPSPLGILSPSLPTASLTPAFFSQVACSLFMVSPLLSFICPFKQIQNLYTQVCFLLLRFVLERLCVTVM
The following applies: protein: recombinant; tags: N-terminal GST; dsDNA, one strand shown. Put shortly:
as §1

The next assay deals with T4, ETV2 (Homo sapiens, UniProt O00321 1-342).
T4 sequence: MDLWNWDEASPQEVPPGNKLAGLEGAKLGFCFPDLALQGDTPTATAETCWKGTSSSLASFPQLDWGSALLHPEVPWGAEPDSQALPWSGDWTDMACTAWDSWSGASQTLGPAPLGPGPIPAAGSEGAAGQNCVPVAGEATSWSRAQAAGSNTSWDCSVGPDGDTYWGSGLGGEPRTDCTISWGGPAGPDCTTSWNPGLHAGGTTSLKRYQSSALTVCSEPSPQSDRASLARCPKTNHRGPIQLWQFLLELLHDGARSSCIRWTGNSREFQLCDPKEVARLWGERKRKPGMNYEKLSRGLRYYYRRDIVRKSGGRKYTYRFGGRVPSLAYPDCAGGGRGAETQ
Conditions: protein: recombinant; tags: N-terminal GST; dsDNA, one strand shown. In outline: as §1

The target in a further assay is T5, ELF3 (Homo sapiens, UniProt P78545 1-371).
T5 sequence: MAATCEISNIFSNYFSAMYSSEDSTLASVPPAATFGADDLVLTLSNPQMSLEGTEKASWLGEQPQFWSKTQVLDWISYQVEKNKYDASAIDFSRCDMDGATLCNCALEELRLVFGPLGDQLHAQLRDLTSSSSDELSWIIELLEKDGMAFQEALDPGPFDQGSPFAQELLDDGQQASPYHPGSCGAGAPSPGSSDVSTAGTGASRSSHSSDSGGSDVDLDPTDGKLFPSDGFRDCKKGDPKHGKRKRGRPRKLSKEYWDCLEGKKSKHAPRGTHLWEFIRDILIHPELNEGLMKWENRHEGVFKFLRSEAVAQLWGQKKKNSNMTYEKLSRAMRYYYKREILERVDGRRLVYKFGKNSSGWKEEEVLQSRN
The following applies: protein: recombinant; tags: N-terminal GST; dsDNA, one strand shown. In outline: as §1

For a further assay, the target named is CRX (Homo sapiens, UniProt O43186 1-299). The following applies: protein: recombinant; tags: N-terminal GST; dsDNA, one strand shown. Put shortly: as §1
In a further assay the target is ETV1 (Homo sapiens, UniProt P50549 1-477). Conditions: protein: recombinant; tags: N-terminal GST; dsDNA, one strand shown. In outline: as §1
For a further assay, the target named is T6, ERF (Homo sapiens, UniProt P50548 1-548).
T6 sequence: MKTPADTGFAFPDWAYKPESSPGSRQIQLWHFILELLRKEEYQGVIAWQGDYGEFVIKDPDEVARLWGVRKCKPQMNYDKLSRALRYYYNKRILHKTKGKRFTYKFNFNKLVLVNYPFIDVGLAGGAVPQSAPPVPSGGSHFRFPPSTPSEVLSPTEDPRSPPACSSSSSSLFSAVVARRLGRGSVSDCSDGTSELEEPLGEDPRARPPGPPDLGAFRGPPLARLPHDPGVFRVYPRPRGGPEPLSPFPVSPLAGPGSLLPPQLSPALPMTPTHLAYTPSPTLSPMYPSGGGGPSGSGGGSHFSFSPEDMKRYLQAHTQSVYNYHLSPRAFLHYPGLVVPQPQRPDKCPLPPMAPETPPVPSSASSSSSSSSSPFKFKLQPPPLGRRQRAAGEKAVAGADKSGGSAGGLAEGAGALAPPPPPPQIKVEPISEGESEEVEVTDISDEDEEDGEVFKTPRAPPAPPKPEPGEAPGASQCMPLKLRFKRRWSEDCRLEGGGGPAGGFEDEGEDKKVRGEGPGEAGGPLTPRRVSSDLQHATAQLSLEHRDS
The following applies: protein: recombinant; tags: N-terminal GST; dsDNA, one strand shown. In outline:
as §1

The next assay has as its target T7, ETV3L (Homo sapiens, UniProt Q6ZN32 1-361).
T7 sequence: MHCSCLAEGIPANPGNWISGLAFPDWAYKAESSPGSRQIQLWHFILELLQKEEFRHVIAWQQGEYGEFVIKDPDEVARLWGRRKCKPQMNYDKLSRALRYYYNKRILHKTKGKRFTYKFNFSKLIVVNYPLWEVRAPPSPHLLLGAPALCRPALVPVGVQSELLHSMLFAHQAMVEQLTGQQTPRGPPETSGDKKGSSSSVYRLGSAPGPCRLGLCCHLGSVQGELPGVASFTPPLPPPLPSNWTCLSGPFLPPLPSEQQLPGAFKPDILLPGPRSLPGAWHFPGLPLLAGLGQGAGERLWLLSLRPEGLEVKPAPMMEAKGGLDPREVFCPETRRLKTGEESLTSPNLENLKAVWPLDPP
Conditions: protein: recombinant; tags: N-terminal GST; dsDNA, one strand shown. Put shortly:
as §1

For another assay, the target named is T8, ETS2 (Homo sapiens, UniProt P15036 1-469).
T8 sequence: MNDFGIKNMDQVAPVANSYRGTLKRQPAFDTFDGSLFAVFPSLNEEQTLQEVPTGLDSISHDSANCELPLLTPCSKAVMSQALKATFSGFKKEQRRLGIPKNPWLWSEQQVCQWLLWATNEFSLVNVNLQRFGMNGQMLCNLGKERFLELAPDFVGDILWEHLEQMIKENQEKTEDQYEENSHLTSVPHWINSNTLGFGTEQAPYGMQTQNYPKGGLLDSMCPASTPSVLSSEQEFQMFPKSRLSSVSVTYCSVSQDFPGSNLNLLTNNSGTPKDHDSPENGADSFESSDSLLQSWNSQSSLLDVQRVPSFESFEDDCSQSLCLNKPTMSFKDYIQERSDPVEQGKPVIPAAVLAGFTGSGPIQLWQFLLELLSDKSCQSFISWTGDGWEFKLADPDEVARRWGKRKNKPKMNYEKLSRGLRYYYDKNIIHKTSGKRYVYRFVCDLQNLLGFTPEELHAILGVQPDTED
Conditions: protein: recombinant; tags: N-terminal GST; dsDNA, one strand shown. In outline: as §1

A further assay concerns the target T9, SPDEF (Homo sapiens, UniProt O95238 1-335).
T9 sequence: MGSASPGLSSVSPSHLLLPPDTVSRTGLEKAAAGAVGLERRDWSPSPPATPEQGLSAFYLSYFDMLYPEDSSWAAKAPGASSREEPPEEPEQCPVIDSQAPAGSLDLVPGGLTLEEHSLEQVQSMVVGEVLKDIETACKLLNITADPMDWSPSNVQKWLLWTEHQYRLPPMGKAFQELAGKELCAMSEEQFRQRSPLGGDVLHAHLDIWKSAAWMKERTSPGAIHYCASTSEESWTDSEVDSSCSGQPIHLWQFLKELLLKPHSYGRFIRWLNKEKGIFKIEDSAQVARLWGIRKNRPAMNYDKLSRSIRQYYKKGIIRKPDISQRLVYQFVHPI
Conditions: protein: recombinant; tags: N-terminal GST; dsDNA, one strand shown. Put shortly: as §1

For a further assay, the target named is T10, ETV7 (Homo sapiens, UniProt Q9Y603 1-341).
T10 sequence: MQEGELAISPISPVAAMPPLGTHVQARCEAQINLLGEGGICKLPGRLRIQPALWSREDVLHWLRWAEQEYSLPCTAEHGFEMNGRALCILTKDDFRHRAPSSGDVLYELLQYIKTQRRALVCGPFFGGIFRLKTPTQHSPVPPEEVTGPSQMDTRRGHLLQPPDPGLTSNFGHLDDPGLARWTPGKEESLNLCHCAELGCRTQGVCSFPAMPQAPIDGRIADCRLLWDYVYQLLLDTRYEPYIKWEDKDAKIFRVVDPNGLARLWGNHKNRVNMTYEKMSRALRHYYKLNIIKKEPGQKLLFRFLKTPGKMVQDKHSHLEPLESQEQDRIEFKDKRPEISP
The following applies: protein: recombinant; tags: N-terminal GST; dsDNA, one strand shown. Put shortly:
as §1

In a further assay the target is T11, ELF5 (Homo sapiens, UniProt Q9UKW6-2 1-255).
T11 sequence: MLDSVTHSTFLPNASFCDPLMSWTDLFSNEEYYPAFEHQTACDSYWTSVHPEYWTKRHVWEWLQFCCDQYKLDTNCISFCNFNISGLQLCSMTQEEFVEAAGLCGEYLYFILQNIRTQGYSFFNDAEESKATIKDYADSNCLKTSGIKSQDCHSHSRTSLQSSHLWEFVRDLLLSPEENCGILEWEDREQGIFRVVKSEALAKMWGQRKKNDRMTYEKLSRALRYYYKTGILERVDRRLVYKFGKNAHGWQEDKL
Conditions: protein: recombinant; tags: N-terminal GST; dsDNA, one strand shown. Put shortly:
as §1

A further assay concerns the target T12, ETV3 (Homo sapiens, UniProt P41162-2 1-143).
T12 sequence: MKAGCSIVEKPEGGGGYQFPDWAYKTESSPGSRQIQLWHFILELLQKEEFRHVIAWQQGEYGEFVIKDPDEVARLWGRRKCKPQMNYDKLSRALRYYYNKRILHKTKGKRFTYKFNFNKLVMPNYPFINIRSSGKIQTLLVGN
The following applies: protein: recombinant; tags: N-terminal GST; dsDNA, one strand shown. In outline: as §1

The target in the next assay is ETV6 (Homo sapiens, UniProt P41212 1-452). Conditions: protein: recombinant; tags: N-terminal GST; dsDNA, one strand shown. In outline:
as §1

ETV1, sequence (P50549 whole entry): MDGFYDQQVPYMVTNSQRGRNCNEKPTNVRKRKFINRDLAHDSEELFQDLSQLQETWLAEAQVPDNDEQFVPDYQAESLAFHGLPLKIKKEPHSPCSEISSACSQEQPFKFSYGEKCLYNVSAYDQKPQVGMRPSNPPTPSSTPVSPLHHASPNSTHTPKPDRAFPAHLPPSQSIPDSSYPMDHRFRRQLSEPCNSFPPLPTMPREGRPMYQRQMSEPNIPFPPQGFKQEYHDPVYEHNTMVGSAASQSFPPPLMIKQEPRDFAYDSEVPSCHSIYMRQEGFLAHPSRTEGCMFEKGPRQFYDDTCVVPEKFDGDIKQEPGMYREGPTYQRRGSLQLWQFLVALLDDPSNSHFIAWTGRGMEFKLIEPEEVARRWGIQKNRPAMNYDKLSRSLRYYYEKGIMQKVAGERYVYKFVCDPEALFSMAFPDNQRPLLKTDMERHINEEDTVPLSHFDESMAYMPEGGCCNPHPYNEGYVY
HSF1, sequence (Q00613 whole entry): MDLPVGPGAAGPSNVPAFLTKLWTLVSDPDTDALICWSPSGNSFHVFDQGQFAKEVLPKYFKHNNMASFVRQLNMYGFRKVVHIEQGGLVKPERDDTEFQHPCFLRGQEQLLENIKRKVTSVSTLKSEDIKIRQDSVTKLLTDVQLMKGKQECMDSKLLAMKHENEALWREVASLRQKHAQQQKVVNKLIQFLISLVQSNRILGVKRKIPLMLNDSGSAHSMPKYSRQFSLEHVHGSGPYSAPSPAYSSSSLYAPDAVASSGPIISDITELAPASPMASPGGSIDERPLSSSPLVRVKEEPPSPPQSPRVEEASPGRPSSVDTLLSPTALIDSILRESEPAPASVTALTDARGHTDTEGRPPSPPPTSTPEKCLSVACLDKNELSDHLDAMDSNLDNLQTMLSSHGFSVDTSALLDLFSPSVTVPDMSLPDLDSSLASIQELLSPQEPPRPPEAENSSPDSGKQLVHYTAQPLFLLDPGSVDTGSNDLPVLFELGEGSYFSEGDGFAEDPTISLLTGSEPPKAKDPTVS
ETV6, sequence (P41212 whole entry): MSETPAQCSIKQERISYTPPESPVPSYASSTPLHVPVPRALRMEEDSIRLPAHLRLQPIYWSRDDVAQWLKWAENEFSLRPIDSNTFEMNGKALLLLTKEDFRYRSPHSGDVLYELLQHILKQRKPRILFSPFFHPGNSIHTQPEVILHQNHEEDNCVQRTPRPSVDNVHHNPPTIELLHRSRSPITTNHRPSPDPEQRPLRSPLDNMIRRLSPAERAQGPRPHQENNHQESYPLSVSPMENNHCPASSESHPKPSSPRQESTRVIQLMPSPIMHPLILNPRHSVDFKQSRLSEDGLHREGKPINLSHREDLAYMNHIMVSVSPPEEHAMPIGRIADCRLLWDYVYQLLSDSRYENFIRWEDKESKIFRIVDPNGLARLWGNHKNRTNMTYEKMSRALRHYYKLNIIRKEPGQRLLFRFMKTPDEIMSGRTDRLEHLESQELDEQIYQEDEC
CRX, sequence (O43186 whole entry): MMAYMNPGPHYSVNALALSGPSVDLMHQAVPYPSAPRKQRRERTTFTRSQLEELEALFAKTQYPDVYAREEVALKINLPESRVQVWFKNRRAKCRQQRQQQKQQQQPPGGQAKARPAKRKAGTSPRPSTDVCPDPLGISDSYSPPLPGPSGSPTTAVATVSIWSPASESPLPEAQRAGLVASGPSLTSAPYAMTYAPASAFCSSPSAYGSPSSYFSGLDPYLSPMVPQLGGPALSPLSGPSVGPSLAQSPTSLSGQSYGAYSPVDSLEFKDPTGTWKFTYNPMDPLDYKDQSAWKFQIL
ELF4, sequence (Q99607 whole entry): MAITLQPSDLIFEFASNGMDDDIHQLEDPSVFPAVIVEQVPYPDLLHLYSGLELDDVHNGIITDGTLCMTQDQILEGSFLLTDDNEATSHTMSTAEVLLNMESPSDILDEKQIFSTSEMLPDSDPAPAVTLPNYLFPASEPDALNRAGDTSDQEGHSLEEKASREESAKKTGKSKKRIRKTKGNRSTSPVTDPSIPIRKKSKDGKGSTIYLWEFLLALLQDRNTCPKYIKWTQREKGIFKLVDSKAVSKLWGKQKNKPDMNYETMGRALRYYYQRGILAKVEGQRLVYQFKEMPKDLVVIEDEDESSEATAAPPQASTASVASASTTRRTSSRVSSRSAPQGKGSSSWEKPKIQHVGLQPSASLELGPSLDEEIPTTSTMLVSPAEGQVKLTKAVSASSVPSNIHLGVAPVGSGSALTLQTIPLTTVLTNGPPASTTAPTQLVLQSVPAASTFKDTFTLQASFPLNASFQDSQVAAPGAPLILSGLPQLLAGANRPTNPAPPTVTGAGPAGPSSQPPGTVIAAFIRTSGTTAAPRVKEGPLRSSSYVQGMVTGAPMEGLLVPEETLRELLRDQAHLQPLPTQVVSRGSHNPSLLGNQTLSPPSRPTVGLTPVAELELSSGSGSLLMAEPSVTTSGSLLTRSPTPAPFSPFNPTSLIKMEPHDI
ETV5, sequence (P41161 whole entry): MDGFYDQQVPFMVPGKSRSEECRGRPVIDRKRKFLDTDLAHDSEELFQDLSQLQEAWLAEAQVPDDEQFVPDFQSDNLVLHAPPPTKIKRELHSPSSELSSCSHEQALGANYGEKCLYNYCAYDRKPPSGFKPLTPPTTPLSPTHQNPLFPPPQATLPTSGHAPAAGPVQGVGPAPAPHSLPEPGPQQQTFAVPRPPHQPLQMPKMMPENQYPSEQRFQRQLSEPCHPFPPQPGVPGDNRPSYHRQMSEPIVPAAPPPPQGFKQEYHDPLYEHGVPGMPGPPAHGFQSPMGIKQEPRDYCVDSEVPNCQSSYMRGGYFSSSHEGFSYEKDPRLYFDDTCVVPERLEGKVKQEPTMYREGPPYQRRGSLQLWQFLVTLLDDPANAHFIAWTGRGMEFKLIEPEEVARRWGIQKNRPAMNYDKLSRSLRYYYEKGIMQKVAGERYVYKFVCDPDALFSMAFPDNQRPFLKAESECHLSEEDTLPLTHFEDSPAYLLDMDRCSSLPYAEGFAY

As for CCCTAC, the binding signal is 1.46 fold enrichment (6-mer frequency, TF over GST control) with FEV; 1.43 fold enrichment (6-mer frequency, TF over GST control) with ETV5; 1.13 fold enrichment (6-mer frequency, TF over GST control) in the assay with HSF1; 1.45 fold enrichment (6-mer frequency, TF over GST control) with SPIC; 1.47 fold enrichment (6-mer frequency, TF over GST control) in the assay with ELF4; 1.53 fold enrichment (6-mer frequency, TF over GST control) in the assay with ELK4. The binding signal with ETV2 was 1.22 fold enrichment (6-mer frequency, TF over GST control); with ELF3 it was 1.48 fold enrichment (6-mer frequency, TF over GST control); with CRX, 1.19 fold enrichment (6-mer frequency, TF over GST control); with ETV1, 1.46 fold enrichment (6-mer frequency, TF over GST control); with ERF, 1.37 fold enrichment (6-mer frequency, TF over GST control); in the assay with ETV3L, 1.53 fold enrichment (6-mer frequency, TF over GST control). Further, the binding signal was 1.42 fold enrichment (6-mer frequency, TF over GST control) with ETS2; 1.43 fold enrichment (6-mer frequency, TF over GST control) with SPDEF; 1.37 fold enrichment (6-mer frequency, TF over GST control) with ETV7; 1.61 fold enrichment (6-mer frequency, TF over GST control) in the assay with ELF5; 1.41 fold enrichment (6-mer frequency, TF over GST control) in the assay with ETV3; 1.6 fold enrichment (6-mer frequency, TF over GST control) with ETV6.
